Data published in PubChem BioAssay.

experiment: MM1S cell viability effects, profiling panel, calcein-AM fluorescence, 48 h, basal (AID 1165); details: higher = more signal;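 note: viability of MM1S multiple myeloma cells under basal unstimulated conditions; test concentration not given here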

For `COc1cc(NN2C(C(O)c3ccco3)C=CC3C(=O)N(c4ccccc4)C(=O)C32)cc(OC)c1OC` (stereo not given), which z-score is on record?
The z-score was 0.0511.

For `CC(C)[Si]1(C(C)C)O[C@@H](c2ccccc2)c2cc(-c3ccc(-c4ccc(Cl)c(Cl)c4)o3)nc(-c3ccccc3)c21`, which z-score is on record?
The z-score was -2.62.

Which z-score does the source give for `CCOC(=O)C[C@H]1[C@H](OC(=O)c2ccc(C(=O)c3ccccc3)cc2)[C@@H](NC(=O)c2ccc3ccccc3n2)c2cc(OCCCO)ccc2N1C(=O)c1ccccc1` here?
The z-score was -0.67.

With `CC(C)C(O)C1C=CC2C(=O)NC(=O)C2N1Nc1ccc(Cl)cc1Cl` (stereo not given) as the compound, how does the z-score read?
The z-score was -0.687.

For `COc1ccc(C#Cc2ccc3c(c2)[C@]2(C(=O)N3)[C@H](C(=O)Nc3nc4ccccc4s3)[C@H]3C(=O)O[C@H](c4ccccc4)[C@H](c4ccccc4)N3[C@@H]2c2ccc(O)cc2)cc1`, which z-score is on record?
The z-score was -0.561.

With `COC(=O)[C@@]1(Cc2ccccc2)N=C(c2ccc(OCCCO)cc2)O[C@H]1c1ccccc1` as the compound, how does the z-score read?
The z-score was -3.6.

With `[N-]=[N+]=Nc1ccccc1[C@H]1OC(c2ccc(OCCCO)cc2)=N[C@@]1(CCS(=O)(=O)c1ccccc1)C(N)=O` as the compound, how does the z-score read?
The z-score was -0.57.

For `O=C1C[C@@](C(=O)NC2CC2)(c2ccc([N+](=O)[O-])cc2)[C@@H](c2ccc(CO)cc2I)N1C1CCCCC1`, which z-score is on record?
The z-score was -1.77.

For `COc1cc2c(cc1OC)CN(C(=O)[C@H]1[C@@H]3C(=O)O[C@@H](c4ccccc4)[C@@H](c4ccccc4)N3[C@@H](c3ccc(O)cc3)[C@]13C(=O)Nc1ccccc13)CC2`, which z-score is on record?
Its z-score is -0.723.

For `O=C1O[C@H](c2ccccc2)[C@H](c2ccccc2)N2[C@H]1[C@@H](C(=O)N1CCCCCCC1)[C@]1(C(=O)Nc3ccc(C#CC4=CCCCC4)cc31)[C@H]2c1ccc(OCCO)cc1`, which z-score is on record?
The z-score was -0.0425.

For `COC(=O)[C@@]1(CCC(=O)OC(C)(C)C)N=C(c2ccc(OCCCO)cc2)O[C@H]1c1ccccc1N=[N+]=[N-]`, which z-score is on record?
The z-score was -3.6.

With `O=C1C2C=CC(C(O)c3cc(C(F)(F)F)cc(C(F)(F)F)c3)N(n3cnnc3)C2C(=O)N1Cc1ccccc1` (stereo not given) as the compound, how does the z-score read?
Its z-score is 0.0347.

With `CCCCCN1CC=CC23O[C@@H]4C=CCCOC(=O)C4[C@H]2C(=O)N(CCCCCO)[C@@H]3C1=O` (stereo not given in full) as the compound, how does the z-score read?
The z-score was 1.8.

With `COc1ccc([Si](C)(C)[C@@H]2[C@@H](CCO)O[C@]3(C(=O)N(Cc4ccc(N(C=O)c5ccccc5)cc4)c4ccccc43)[C@H]2C)cc1` as the compound, how does the z-score read?
Its z-score is -1.94.

With `C=CCOC(=O)[C@H]1[C@@H]2C(=O)O[C@@H](c3ccccc3)[C@@H](c3ccccc3)N2[C@@H](c2ccc(OCCOC(=O)[C@H]3C[C@H]4C(=O)N[C@@H](CCCCNC(C)=O)C(=O)N4[C@H]3c3cccc(OCCO)c3)cc2)[C@]12C(=O)Nc1ccccc12` as the compound, how does the z-score read?
The z-score was -0.297.

Which z-score does the source give for `[N-]=[N+]=NCc1ccccc1C[C@]1(C(N)=O)COC(c2ccc(OCCCO)cc2)=N1` here?
Its z-score is -0.761.

With `C=C(CC1([C@@H](NP(=O)(c2ccccc2)c2ccccc2)[C@H]2C[C@@H]2CCCC)CC1)c1ccccc1` as the compound, how does the z-score read?
Its z-score is -2.74.

Which z-score does the source give for `CC[C@@H]1C=C(C(=O)O)[C@H](c2ccc(Br)cc2)N1S(=O)(=O)c1ccc(C)cc1` here?
Its z-score is -0.314.

With `C=C(CCCC)/C(=C/C[C@H](OC(C)=O)c1ccccc1OCCO)c1cc(C(=O)OC)ccc1OC` as the compound, how does the z-score read?
The z-score was -1.36.

With `COC(=O)[C@@]1(Cc2ccc(OC)cc2)[C@H]2c3cc(C(=O)N(C)C)n(C)c3C[C@H]2CN1C(=O)c1ccccc1` as the compound, how does the z-score read?
The z-score was -2.27.

With `CN(C)CCCCCCNC(=O)[C@H]1C[C@H]2C(=O)N[C@@H](CCCCN)C(=O)N2[C@H]1c1cccc(OCCO)c1` as the compound, how does the z-score read?
Its z-score is -0.371.

Which z-score does the source give for `NC(=O)NCC#Cc1ccc2c(c1)[C@]1(C(=O)N2)[C@H](c2ccccc2OCCO)N2[C@H](c3ccccc3)[C@H](c3ccccc3)OC(=O)[C@H]2[C@@H]1C(=O)Nc1nc2ccccc2s1` here?
The z-score was 0.0225.

Which z-score does the source give for `CC1CC/C=C\[C@H]2OC34C=CCN(C(C)(C)C)C(=O)[C@H]3N(CCO)C(=O)[C@@H]4C2C(=O)O1` (stereo not given in full) here?
Its z-score is 1.16.

Which z-score does the source give for `C=C(COC)/C(=C/C[C@H](OC(C)=O)c1ccc(CO)o1)c1cc(C(=O)OC)ccc1OC` here?
The z-score was -0.659.

Which z-score does the source give for `CNS(=O)(=O)c1ccc(C)cc1` here?
The z-score was 0.269.
